# AmpC inh no detg – inhibitors of E. coli AmpC beta-lactamase without detergent | AmpC nitrocefin hydrolysis, absorbance 480 nm, 0.0001% Triton | Potency, µM (top dose mostly 57.1 µM), for inactives: at the highest dose activity change, negative = inhibition, actives largely listed as inhibitors | hit rate 0.52% among 330,000;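 note: plate controls were no compound for no effect and no enzyme for full effect; nearly all actives have a fitted effect of over 20% in size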
# Target sequence (P00811 whole entry, looked up): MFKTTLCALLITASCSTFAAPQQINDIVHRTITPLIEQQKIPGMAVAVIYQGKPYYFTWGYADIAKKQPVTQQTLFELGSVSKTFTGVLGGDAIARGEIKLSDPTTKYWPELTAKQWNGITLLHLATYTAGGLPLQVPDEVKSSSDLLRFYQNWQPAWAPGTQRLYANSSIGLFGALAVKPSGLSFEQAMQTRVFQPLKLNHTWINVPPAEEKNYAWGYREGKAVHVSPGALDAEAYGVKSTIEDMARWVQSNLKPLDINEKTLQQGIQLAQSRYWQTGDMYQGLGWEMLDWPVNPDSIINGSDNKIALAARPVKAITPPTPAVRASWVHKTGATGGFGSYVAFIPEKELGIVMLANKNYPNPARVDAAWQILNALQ
#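 AmpC (5.3 nM in the dispensed reagent) in 20 mM phosphate pH 7.0 with 0.01% (detergent screen) or 0.0001% Triton X-100 was preincubated with compounds for 15 min at room temperature. Nitrocefin was then added from an 800 uM solution, and hydrolysis was followed at 480 nm.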
# AMA1 RON2 block – inhibitors of Plasmodium falciparum AMA1-RON2 interaction | Potency, µM (top dose mostly 58.2 µM), for inactives: top-dose activity change, negative = inhibition, usual class: inhibitors | hit rate 0.2% among 360,000 | AlphaScreen AMA1-biotinylated RON2 peptide binding;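 note: 0% = vehicle wells and -100% = peptide control; nearly all actives have a fitted effect of over 45% in size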
#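 AMA1 (3D7) with his tag at 25 nM final met compounds first, then biotinylated RON2 peptide at 25 nM; detection used donor plus acceptor beads, 10 µg/mL apiece, read by AlphaScreen after 30 min at room temperature.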
# Sm TGR block – S. mansoni TGR enzyme inhibition. Q962Y6. purified TGR, DTNB reduction, TNB absorbance 405 nm. Potency, µM (titrated, usually from 114 µM), for the others: top-dose activity change, negative = inhibition, most hits filed as inhibitors. hit rate 3% among 360,000. AID 485364; note: nearly all actives have a fitted effect of over 60% in size
#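 Kinetic colorimetric format: TGR-catalysed, NADPH-driven DTNB reduction monitored via TNB absorbance. Enzyme dispensed at 20 nM; compound exposure 15 min at room temperature before reaction start.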
# AmpC inh detg – AmpC beta-lactamase inhibition with detergent present. hit rate 0.041% among 370,000. AmpC hydrolysis of nitrocefin, absorbance 480 nm, 0.01% Triton. AID 485294. Potency, µM (doses to about 114 µM), inactives show at the highest dose activity change, negative = inhibition, hits mostly inhibitors. P00811;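 note: 0% = no-compound wells and -100% = no-enzyme wells; nearly all actives have a fitted effect of over 25% in size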
#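 AmpC (5.3 nM in the dispensed reagent) in 20 mM phosphate pH 7.0 with 0.01% (detergent screen) or 0.0001% Triton X-100 was preincubated with compounds for 15 min at room temperature. Nitrocefin was then added from an 800 uM solution, and hydrolysis was followed at 480 nm.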
# FMDV antiviral – blocks foot and mouth disease virus; FMDV antiviral cell-based qHTS; Potency, µM (highest dose often 57.9 µM), for the others: top-dose activity change, negative = inhibition, most hits filed as inhibitors; hit rate 1.2% among 410,000; calls by dose curve; tested in HEK293T cells; note: read-out not given here; nearly all actives have a fitted effect of over 45% in size
# The depositor's hits bear a star; ? = inconclusive; nt = no result given; [ ] = dose if it differs, or a comment. Rows were chosen to be rich in hits. Some 4.1% of all compounds tested hit in one or more screens of this group. Unless noted, calls come from the whole dose curve; as a rule, active = well fitted curve in the direction sought with a large enough effect; inconclusive = small, poorly fitted or top-dose-only effect, or another doubt; inactive = no such curve, though single readings can be large; an effect the other way counts as inactive or inconclusive. Unless noted, % is set by controls: 0 for no effect and ±100 for the full control effect; potency is the fitted concentration of half-maximal effect.
SMILES,AmpC inh no detg,AMA1 RON2 block,Sm TGR block,AmpC inh detg,FMDV antiviral
CO[C@H]1[C@H](NC(=O)c2ccco2)c2ccccc2C12CCN(Cc1cnn(-c3ccccc3)c1)CC2,nt,nt,nt,nt,17%
CC1(C)C(=O)Nc2ccccc2N1C(=O)CSc1nc(-c2ccccc2)cs1,-25%,2%,-7%,-4%,16µM*
O=C(CSc1nnc(Nc2ccccc2F)s1)c1cc2ccccc2o1,35µM*,13%,-14%,-6%,22%
Oc1c(CN2CCN(c3ccccc3)CC2)cc(Br)c2cccnc12,-9%,86%,40µM*,?,?
CCOc1ccc(Nc2nc(N)nc(CN3CCN(c4ccccc4F)CC3)n2)cc1,67%,?,-3%,-12%,?
CCOc1ccc(CN(C(=O)/C=C/c2ccco2)C2CCS(=O)(=O)C2)cc1 (centres undefined),39%,-7%,4.5µM*,-9%,-14%
C/C(=N\NC(=S)Nc1cc(S(=O)(=O)N2CCOCC2)ccc1Cl)c1ccccc1F,-45%,6%,10%,-8%,13µM*
Cc1ccc2oc(=O)n(CCNC(=O)Nc3ccc(Cl)cc3)c2c1,nt,nt,5%,21%,-23%
O=c1[nH]nc(CNc2ccc(C(F)(F)F)cc2)c2ccccc12,-34%,0%,-2%,?,-11%
O=C(Nc1ccc([N+](=O)[O-])cc1)Nc1ccc(OC(F)F)c(Cl)c1,-19%,-2%,-5%,-10%,25µM*
[O-][n+]1c2c(nn1-c1ccccc1)/C(=N/O)CCC2,-16%,-5%,nt,-1%,-5%
COc1cc(OC)c(NC(=O)c2nn(C)c3c2COc2ccccc2-3)cc1Cl,nt,nt,0.71µM*,-3%,-3%
Oc1cccc2c(NC(=S)Nc3ccc(SC(F)F)cc3)cccc12,-49%,29%,-12%,-4%,13µM*
COCCn1c(SCC(=O)Nc2ccc(Cl)c(S(=O)(=O)N(C)C)c2)nc2ccccc21,17%,-19%,-8%,1%,28µM*
CCOCCn1ccc2c(OCC(=O)Nc3cccc([N+](=O)[O-])c3)cccc2c1=O,nt,nt,6%,9%,-25%
CC(C)c1nnc(NC(=O)c2nc(SCc3ccc(F)cc3)ncc2Cl)s1,nt,nt,2%,10%,35%
CCNc1ncc2nc(-c3ccccc3)c(=O)n(C[C@H]3CCCO3)c2n1,nt,nt,nt,nt,-15%
O=C(O)CCCCCNC(=O)/C=C/c1ccco1,1%,?,0%,2%,0%
Cc1cccc(Cn2nc(C)n3c(cc4cc(C)ccc43)c2=O)c1,nt,nt,17%,14%,-6%
CCOC(=O)C1(Cc2cccc(OC)c2)CCN(Cc2cccc(OC)c2O)CC1,53%,-5%,0%,-3%,25µM*
COc1cc(CN2CCC3(CCC(CNC(=O)c4ccccc4)O3)CC2)cc(OC)c1 (centres undefined),nt,nt,nt,nt,-10%
Cc1cccc(NC(=S)N/N=C/c2c[nH]c3ccccc23)c1,16µM*,82%[11.6 µM],-10%,-7%,-2%
Cc1cccc(NC(=O)CSc2cn(CC(=O)N3CCCCCC3)c3ccccc23)c1,nt,nt,-7%,-10%,-2%
CCC(=O)Nc1cccc(NC(=S)NC(=O)c2cccs2)c1,-37%,78%,25µM*,-5%,25%
Cc1ccc(CN(Cc2ccco2)C(=O)c2oc3ccc(C)cc3c2C)cc1,nt,nt,-1%,16%,-14%
SMILES,AmpC inh no detg,AMA1 RON2 block,Sm TGR block,AmpC inh detg,FMDV antiviral
Cn1c(SCc2ccccc2)nnc1C1CCCNC1 (centres undefined),-5%,52%,45µM*,?,2%
CCOC(=O)c1c(S(=O)(=O)NCCCc2ccco2)c(C)n(C)c1C,-1%,-4%,28µM*,-12%,35%
Cc1ccc(S(=O)(=O)N2CCCc3cc(NC(=O)c4ccc(C(F)(F)F)cc4)ccc32)cc1,nt,nt,3%,-2%,1%
CCN(CC)CCCNC(=O)c1cc2c(Cl)nc3ccccc3c2s1,5%,6%,-13%,-2%,-22%
COc1ccc(C(=O)Nc2ccc(S(=O)(=O)N3CCc4ccccc43)cc2)cc1,nt,2%,nt,nt,?
CCCCNC(=O)c1cccc(NC(=O)c2nsc3ccccc23)c1,nt,nt,7%,-3%,25%
C(#Cc1ccccc1)C[N+]1(CC#Cc2ccccc2)CCCC1,7%,3%,-19%,-4%,-10%
COc1cccc(CCc2nnc(CCC(=O)N3CCN(Cc4ccccn4)CC3)o2)c1,76%,36%,11µM*,12%,0%
Cc1ccc(C)c2[nH]c(=O)c(CCNC(=O)c3ccc(S(=O)(=O)N(C)C)cc3)cc12,2.8µM*,-6%,6%,-15%,-8%
CCNc1ncc2ncc(=O)n(CCOC)c2n1,nt,nt,nt,nt,-12%
CCCC1=[N+](CC)CCn2c(C)ccc21,?,-3%,-10%,-2%,nt
CCCN1C(=O)/C(=C/c2ccco2)SC1=Nc1ccc(OC)cc1,-39%,-26%,50µM*,-4%,?
C=CCn1c(SCC(=O)NCCO)nc2sc(C)c(C)c2c1=O,-4%,1%,21%,1%,3.5µM*
CC1CCN(S(=O)(=O)c2ccc(NC(=O)Cc3ccc(S(=O)(=O)N4CCOCC4)s3)cc2)CC1,-14%,-19%,79µM*,-5%,?
Fc1ccc(Br)cc1C1C=C(c2ccc(Br)s2)Nc2ncnn21 (centres undefined),-41%,32%,1.3µM*,1%,?
O=C1/C(=C/c2cccs2)CCC/C1=C\c1cccs1,-25%,11µM*,-4%,-1%,54%
CC(NC(=O)Nc1ccc(Cl)cc1)C(c1cccs1)N1CCOCC1 (centres undefined),2.5µM*,-6%,3%,?,0%
CN1CCCC(C(=O)c2ccc(-c3ccccc3)cc2)C1 (centres undefined),37%,-4%,-9%,?,17%
N#CCC(=O)Nc1ccc(C(=O)OCC(=O)N=c2sccn2Cc2ccccc2Cl)cc1,10µM*,4%,-1%,-14%,?
CC1=C(C(=O)Nc2cccc(C(F)(F)F)c2)C(c2ccccn2)n2ncnc2N1 (centres undefined),nt,nt,3%,7%,-16%
O=C(O)c1cccc(Cn2c(Cl)c(/C=N/NC(=O)c3cccc(O)c3)sc2=O)c1,-29%,23%,9%,4%,1%
Cc1c(N=Nc2ccc(O)cc2)c(=O)n(-c2ccccc2)n1C,-28%,18%,-1%,10%,1%
COc1cc(NC(=O)c2nn(-c3ccc(F)cc3)c(=O)n(C)c2=O)cc(OC)c1OC,nt,nt,-3%,-2%,-2%

# Assay outcomes from PubChem BioAssay.
